Screening data deposited in PubChem BioAssay by several laboratories.
KLF5 inh: KLF5 expression inhibitors, primary screen, DLD-1 cells, luminescence | DLD-1 KLF5 promoter-luciferase reporter | inhibition, % at 5 µM | 290,000 tested, 0.23% active;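 active = inhibition above a per-plate limit of that plate's mean compound inhibition plus 3 SD, cut at about 60% in these data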;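 also: 0% = DMSO wells and 100% = LY294002 at 200 µM; higher means less KLF5 promoter-driven luciferase light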
Jurkat NFkB inh: inhibitors of induced NF-kB luciferase reporter, primary screen, TCR NF-kB activation inhibitor project, cell-based, luminescence, uHTS. Jurkat, PMA/ionomycin-induced NF-kB luciferase reporter. inhibition, % at 4 µM. 330,000 tested, 0.53% active. AID 435003, 2010; in the data active = inhibition above about 50%
697 NFkB inh: inhibitors of PMA/ionomycin-induced NF-kB reporter, 697 cells, primary screen, B-cell NF-kB inhibitor project, cell-based, luminescence, uHTS | 697 B-cell NF-kB luciferase reporter, 16 h | inhibition, % at 4 µM | 330,000 tested, 0.33% active; in the data active = inhibition above about 35%
Gli-Sufu antag: Gli-Sufu pathway antagonists, primary screen, luciferase luminescence, Sufu-KO-LIGHT cells, uHTS. AID 588413, 2011. Sufu-KO-LIGHT fibroblasts, Gli luciferase reporter luminescence. 340,000 tested, 0.74% active. inhibition, % at 5 µM;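 active = inhibition above about 55%, limit read from the data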;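 also: 0% = DMSO-treated cells and 100% = wells with medium but no cells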
aSyn UTR inh: MLPCN primary screen, SNCA 5' untranslated region | alpha-synuclein 5'UTR reporter, inhibitor activity | inhibition, % (tested at 7.5 µM) | 300,000 tested, 0.82% active; in the data active = inhibition above about 60%; inconclusive = no clear call, values can overlap the other calls;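 also: H4 neuroglioblastoma cells stably carrying SNCA 5'UTR luciferase fusion; 0% = DMSO wells and 100% = positive control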
Mdm2-MdmX inh: inhibitors of human Mdm2-MdmX association, primary screen, cell-based, luminescence, split luciferase, SaOS-2, uHTS; Protein Mdm4 (Homo sapiens) + E3 ubiquitin-protein ligase Mdm2 (Homo sapiens), …; 330,000 tested, 3% active; SaOS-2 split-luciferase Mdm2/MdmX complementation; AID 485346, 2010; inhibition, % at 8 µM;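 active = inhibition of at least 50% at 8 µM in the primary screen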
Target sequence (O15151 whole entry, looked up): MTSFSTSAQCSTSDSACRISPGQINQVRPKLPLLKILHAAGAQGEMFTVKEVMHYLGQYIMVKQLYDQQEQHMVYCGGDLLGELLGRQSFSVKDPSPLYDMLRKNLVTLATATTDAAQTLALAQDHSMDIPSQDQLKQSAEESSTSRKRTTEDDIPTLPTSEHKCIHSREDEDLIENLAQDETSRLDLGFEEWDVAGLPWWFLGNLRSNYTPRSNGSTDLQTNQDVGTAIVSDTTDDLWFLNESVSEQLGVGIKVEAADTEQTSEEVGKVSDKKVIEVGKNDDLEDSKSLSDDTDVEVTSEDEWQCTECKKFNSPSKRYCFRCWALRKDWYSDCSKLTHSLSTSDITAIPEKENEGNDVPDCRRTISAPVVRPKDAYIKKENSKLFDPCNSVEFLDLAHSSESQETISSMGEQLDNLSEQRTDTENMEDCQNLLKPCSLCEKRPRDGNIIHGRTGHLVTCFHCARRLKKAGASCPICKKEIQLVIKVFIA
Target sequence (Q00987 whole entry, looked up): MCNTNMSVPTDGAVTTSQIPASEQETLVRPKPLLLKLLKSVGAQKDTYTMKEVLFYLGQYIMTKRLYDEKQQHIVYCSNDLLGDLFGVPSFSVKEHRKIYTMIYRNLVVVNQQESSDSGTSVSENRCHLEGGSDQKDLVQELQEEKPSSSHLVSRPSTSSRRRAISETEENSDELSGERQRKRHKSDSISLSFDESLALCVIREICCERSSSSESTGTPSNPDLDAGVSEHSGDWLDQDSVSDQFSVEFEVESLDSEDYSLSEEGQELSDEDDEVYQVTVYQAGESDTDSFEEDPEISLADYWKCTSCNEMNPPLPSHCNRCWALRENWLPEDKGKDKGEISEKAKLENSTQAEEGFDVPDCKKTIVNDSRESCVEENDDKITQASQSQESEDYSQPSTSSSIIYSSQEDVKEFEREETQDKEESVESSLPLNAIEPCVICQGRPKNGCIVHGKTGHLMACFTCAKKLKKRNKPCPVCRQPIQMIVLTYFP
KLF5 confirm: KLF5 expression inhibitors, confirmation, DLD-1 cells, luminescence. shares compounds with KLF5 inh. DLD-1 KLF5 promoter firefly luciferase reporter. inhibition, % at 4 µM. 610 tested, 79% active;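 active = inhibition above a set limit taken from the earlier primary screen, cut at about 63% in these data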;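 also: 0% = DMSO wells and 100% = LY294002 at 200 µM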
IEC-6 tox: cytotoxicity in rat IEC-6 cells, cytotoxicity control for KLF5 inhibitor project, cell-based, luminescence, triplicate; AID 1905, 2009; inhibition, % at 4 µM; IEC-6 rat intestinal cells, viability luminescence; shares compounds with KLF5 inh; 610 tested, 56% active; in the data active = inhibition above about 23%;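 also: cells exposed to compounds for 48 hours before viability read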
Jurkat NFkB conf: PMA/ionomycin-induced NF-kB reporter inhibitors, Jurkat retest, confirmation, T-cell NF-kB inhibitor project, cell-based, luminescence, single concentration. shares compounds with Jurkat NFkB inh. Jurkat NF-kB luciferase, 16 h. inhibition, % at 4 µM. 2,700 tested, 27% active;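 active = inhibition reaching about 45% at 4 µM in either replicate, limit read from the data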;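 also: plate controls were PMA/ionomycin stimulated DMSO wells for no effect and unstimulated DMSO wells for full effect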
697 NFkB conf: PMA/ionomycin-induced NF-kB reporter inhibitors, 697 retest, confirmation, B-cell NF-kB inhibitor project, cell-based, luminescence, single concentration. shares compounds with 697 NFkB inh. 2,000 tested, 35% active. AID 449746, 2010. inhibition, % at 4 µM. 697 B-cell NF-kB luciferase, 16 h; in the data active = inhibition mostly above about 28%, no sharp cut-off; inactive = mostly below about 22%
Mdm2-MdmX conf: Mdm2-MdmX complex disruptors, retested hits, confirmation, luminescence, single concentration | inhibition, % at 8 µM | Mdm2-MdmX binding, luminescent assay | 10,000 tested, 55% active | shares compounds with Mdm2-MdmX inh; in the data active = inhibition above about 40%
Full FLuc ctr: full-length luciferase signal inhibition, confirmation, counter-screen for Mdm2/MdmX interaction inhibitor project, cell-based, single concentration, SaOS-2. shares compounds with Mdm2-MdmX inh. 6,200 tested, 77% active. inhibition, % at 8 µM. AID 504607, 2011. SaOS-2 full-length luciferase counterscreen, luminescence;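 active = mean inhibition at 8 µM reaching about 37%, which flags the compound as non-specific, limit read from the data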;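 also: p53-null SaOS-2 cells with luciferase driven by a doxycycline-inducible promoter; compound on cells about two nights before reading with doxycycline added after day one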
Numbers without * were called inactive; ? = inconclusive; nt = not tested or not shown. An excerpt weighted towards active compounds, which were near 4.1% of everything screened.

SMILES	KLF5 inh	Jurkat NFkB inh	697 NFkB inh	Gli-Sufu antag	aSyn UTR inh	Mdm2-MdmX inh	KLF5 confirm	IEC-6 tox	Jurkat NFkB conf	others
O=C(NCc1ccc(F)cc1)c1c2c(nc3ccccc13)CCN(Cc1ccccc1)C2	-13	1	1	15	-22	31	nt	nt	nt
CC1CN(S(=O)(=O)c2cccc(C(=O)Nc3ccc(S(=O)(=O)NC4=NCCCCC4)cc3)c2)CC(C)O1 (stereo not given)	nt	12	15	4	3	22	nt	nt	nt
COCCn1c(C)cc(C(=O)CSc2nc3ccccc3o2)c1C	-158	-94	-221	-84	-16	-81	nt	nt	nt
CCC1=Nc2cc(C(=O)N3CCCCC3)ccc2Sc2ccc(C)cc21	-20	9	8	1	11	28	nt	nt	nt
CN1CCN(S(=O)(=O)c2ccc(NC(=S)NC(=O)c3ccc(Cl)cc3)cc2)CC1	-38	nt	nt	19	nt	nt	nt	nt	nt
Cc1ccc(COC(=O)c2cc([N+](=O)[O-])ccc2N2CCOCC2)cc1	83*	63*	-6	nt	68*	71*	84*	74*	52*	Mdm2-MdmX conf=75*;Full FLuc ctr=87*
CCCCNc1nc(N)nc(-c2cc(Cl)ccc2O)n1	-64	-135	-290	-95	-67	21	nt	nt	nt	697 NFkB conf=-233
COc1ccc(S(=O)(=O)/N=C2\C=C(Nc3ccc(O)cc3)C(=O)c3ccccc32)cc1	104*	74*	9	95*	100*	100*	114*	102*	83*	Mdm2-MdmX conf=94*;Full FLuc ctr=7
COc1ccc(NC(=O)/C(Cl)=C(/Cl)S(=O)Cc2ccccc2Cl)cn1 (stereo not given)	107*	100*	-349	72*	nt	98*	111*	63*	98*	697 NFkB conf=-110;Mdm2-MdmX conf=100*;Full FLuc ctr=2
CCOc1ccc(S(=O)(=O)NCc2ccccn2)cc1NC(=O)c1ccccc1F	70*	54*	11	21	76*	57*	81*	55*	45	Mdm2-MdmX conf=53*;Full FLuc ctr=72*
Cc1ccnc(NC(=O)c2ccc(Cl)c(NC(=O)c3ccccc3C)c2)c1	-26	11	-11	-1	-9	26	nt	nt	nt
O=C(NCCc1ccccc1F)c1ccc2c(c1)OCCO2	100*	76*	55*	69*	108*	89*	108*	0	82*	697 NFkB conf=39*;Mdm2-MdmX conf=92*;Full FLuc ctr=49*
O=C(NCCCN1CCOCC1)c1cc(-c2ccc(Cl)c(Cl)c2)on1	-46	3	7	-5	-14	-8	nt	nt	nt
CC(=O)N(Cc1ccc(F)cc1)C1=C(NCCc2ccccc2)C(=O)c2ccccc2C1=O	79*	16	7	75*	70*	80*	5	-5	nt	Mdm2-MdmX conf=85*;Full FLuc ctr=52*
Cc1ccc2occ(/C=N/NC(=O)c3ccccc3O)c(=O)c2c1	64*	16	-19	-4	25	81*	48	-6	nt	Mdm2-MdmX conf=66*;Full FLuc ctr=46*
COc1ccccc1N1CCN(C(=O)C2c3ccccc3Oc3ccccc32)CC1	70*	55*	-29	5	81*	64*	70*	57*	45	Mdm2-MdmX conf=56*;Full FLuc ctr=89*
COc1ccc(N(C(=O)c2ccccc2C)S(=O)(=O)c2cccs2)cc1	66*	66*	-1	46	31	59*	76*	62*	48	Mdm2-MdmX conf=53*;Full FLuc ctr=105*
COc1ccc(C)cc1Nc1c2c(nc3ccccc13)CCC2	62*	34	-45	46	68*	59*	87*	70*	nt	Mdm2-MdmX conf=59*;Full FLuc ctr=87*
Cc1ccc(Nc2nc(-c3c(C)nc4ccccn34)cs2)cc1	87*	83*	-396	62*	44	89*	87*	79*	62*	697 NFkB conf=-54;Mdm2-MdmX conf=73*;Full FLuc ctr=81*
O=C(Nc1ccccc1)N1CCN(S(=O)(=O)c2ccccc2)CC1	0	-12	-7	-7	-12	4	nt	nt	nt
Cc1ccc(C(=O)NCC(=O)NCC(c2ccco2)N2CCCCC2)cc1C (stereo not given)	nt	4	-8	0	nt	-4	nt	nt	nt
Oc1c(-c2cc(-c3ccco3)[nH]n2)ccc2ccccc12	-184	-156	-147	-90	-170	-157	nt	nt	-73
C=CCn1c(SCc2cc(C(C)=O)ccc2OCC)nc2ccccc2c1=O	65*	58*	7	14	104*	36	79*	64*	36
CCc1ccc(NC(=O)c2noc3c2CCCCC3)cc1	-142	-245	-224	-62	-182	-169	nt	nt	-146
CCOC(=O)CSc1nc2cc(OC)ccc2cc1C#N	-21	-207	-190	1	-109	-116	nt	nt	-88
SMILES	KLF5 inh	Jurkat NFkB inh	697 NFkB inh	Gli-Sufu antag	aSyn UTR inh	Mdm2-MdmX inh	KLF5 confirm	IEC-6 tox	Jurkat NFkB conf	others
CCOc1ccc(N(CC(=O)Nc2cc(C)ccc2C)S(=O)(=O)c2c(C)[nH]c(=O)[nH]c2=O)cc1	5	16	11	3	-7	4	nt	nt	nt
CC(=O)Nc1sc2c(c1-c1nc3ccccc3s1)CCN(C(C)C)C2	62*	84*	-34	-27	nt	100*	62*	23*	-30	Mdm2-MdmX conf=69*;Full FLuc ctr=60*
CCOc1ccccc1C(=O)N1CCN(c2cccc(Cl)c2)CC1	85*	81*	-81	59*	95*	74*	109*	75*	42	Mdm2-MdmX conf=63*;Full FLuc ctr=93*
CC(C)(C)C(=O)Nc1ccc(NC(=O)c2ccco2)nc1	94*	78*	-33	80*	102*	90*	102*	9	88*	Mdm2-MdmX conf=92*;Full FLuc ctr=58*
COc1ccc(/C=N/NC(=O)c2[nH]c3ccc(Br)cc3c2-c2ccccc2)cc1	82*	84*	-154	39	80*	74*	90*	86*	61*	Mdm2-MdmX conf=60*;Full FLuc ctr=108*
CCn1c(C)nc2cc(C(=O)N3N=C(CCOC)CC3(O)C(F)(F)F)ccc21 (stereo not given)	-28	11	14	2	6	13	nt	nt	nt
